Several values for one entry are separate records, joined by “and”; a condition that tells them apart may be missing. Equal values may be shown once. Hit rate of the full screen: of about 16,000 compounds, about 2,600 (16%) were called active. Roughly 20% stayed inconclusive and do not appear here. Only a sample is shown. Values without a mark were called inactive. Calls come from the whole dose curve; as a rule, active = well fitted curve in the direction sought with a large enough effect; inconclusive = small, poorly fitted or top-dose-only effect, or effect the other way; inactive = no such curve, though single readings can be large or run the other way.
Biological target: Cytochrome P450 2D6 (Homo sapiens) (UniProt P10635)
Sequence (P10635 whole entry, looked up): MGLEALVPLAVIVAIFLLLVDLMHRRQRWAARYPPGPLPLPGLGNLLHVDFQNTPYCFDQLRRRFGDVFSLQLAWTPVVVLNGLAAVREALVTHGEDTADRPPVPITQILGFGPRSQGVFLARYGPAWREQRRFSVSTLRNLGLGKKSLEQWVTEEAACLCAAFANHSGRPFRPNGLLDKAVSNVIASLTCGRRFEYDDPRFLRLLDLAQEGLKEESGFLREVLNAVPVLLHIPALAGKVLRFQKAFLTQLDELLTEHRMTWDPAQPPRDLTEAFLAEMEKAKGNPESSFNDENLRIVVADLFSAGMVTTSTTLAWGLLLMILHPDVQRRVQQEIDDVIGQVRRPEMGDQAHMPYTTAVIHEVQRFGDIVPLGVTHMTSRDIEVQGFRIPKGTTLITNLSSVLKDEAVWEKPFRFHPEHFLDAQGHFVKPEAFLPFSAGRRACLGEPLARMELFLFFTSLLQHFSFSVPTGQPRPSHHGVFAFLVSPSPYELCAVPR
Assay: Cytochrome panel assay with activity outcomes
Settings: recombinant CYP, pro-luciferin dealkylation, luminescence, p450-cyp2d6; series mostly up to 57.1 µM; activity, negative = inhibition: at the top concentration
% is set by controls: 0 for no effect and ±100 for the full control effect.

Structure (SMILES) | activity, negative = inhibition | AC50
CC1(C)CC(=O)C/C(=N/NC(=O)CCCOc2ccc(Cl)cc2Cl)C1 | -22.8% | –
CC1(C)CCCN(C(=O)c2coc(=O)c(Br)c2)C1 | -10.2% | –
CC(C)CN1CC[C@@]2(CCCN(S(=O)(=O)c3ccccc3)C2)C1 | – | 501 nM (active)
Cc1csc(NC(=O)CNS(=O)(=O)c2cccs2)n1 | 1.06% | –
CCN1CCc2c(sc(N)c2C(N)=O)C1 | -8.92% | –
Clc1ccc(CN2CCCN(Cc3ccc(Cl)cc3)C2c2cc3ccccc3c3ccccc23)cc1 | – | 200 nM (active)
Cc1ccc(C(=O)Nc2cc(Cl)ccc2OC(=O)c2ccc(C)cc2)cc1 | -21.9% | –
COc1ccc(/C=N/NC(=S)NC2CCS(=O)(=O)C2)cc1OC (stereo not drawn) | -4.59% | –
c1ccc2c(CSCCc3ccncc3)cccc2c1 | – | 398 nM (active)
COC(=O)c1ccc(C(=O)OC)c(NC(=O)CSCc2ccc(Br)cc2)c1 | -10.2% | –
CCCC[S@@](=N)(=O)CC[C@@H](N)C(=O)O | – | inactive
CCc1ccccc1NC(=S)NCc1ccc2c(c1)OCO2 | – | 1260 nM (active)
CN(C)C(=N)N=C(N)N | -6.01% [at 25.6 µM] | –
O=C(c1ccc(S(=O)(=O)N2CCCCCC2)cc1)N1CCC(CN2C(=O)c3cccc4cccc(c34)C2=O)CC1 | -9.01% | –
C/C(=N\NC(=O)c1ccccc1C)c1ccc(NC(=O)c2cccs2)cc1 | -5.07% | –
CCCC(=O)NNC(=O)Nc1ccccc1 | 0.27% | –
O=C(O)CC[C@@H](NC(=O)c1ccccc1C(=O)O)C(=O)O | 0.18% | –
OCCCSCCO | -3.94% [at 11.4 µM] | –
O=S(=O)(NCc1cn2ccsc2n1)c1ccc(Oc2ccccc2)cc1 | -5.31% | –
CN1CCN(CC(O)c2ccccc2)CC1 (stereo not drawn) | 0.505% | –
C#CCN(C)CCCOc1ccc(Cl)cc1Cl | – | 2 µM (active) and 398 nM (active)
COc1ccc(NC(=O)C2(c3ccc(NC(=O)c4ccc(OC(C)=O)cc4)cc3)CCCC2)cc1 | -0.389% | –
CC1CCC(C(=O)O)([C@H](Br)C(=O)O)CC1 (stereo partly drawn) | -1.57% [at 11.4 µM] | –
COc1ccc(CCN2C(=O)C(O)=C(C(=O)c3ccco3)C2c2cccs2)cc1OC (stereo not drawn) | -8.35% | –
Cn1cccc1C(=O)N1CCC2(CC1)CN(Cc1ccc(C#N)cc1)C2 | 4.08% | –
CC(C)(C)NC(=O)C(=O)NNC(=O)c1ccccc1 | 29.3% | –
CN1CCN(c2ncc3nc(-c4ccc(Cl)cc4)c(=O)n(C4CC4)c3n2)CC1 | 8.63% | –
NNC(=O)c1nn(-c2ccc(Cl)cc2)ccc1=O | -1.71% | –

— PubChem BioAssay AID1851 (National Center for Advancing Translational Sciences (NCATS), 2009)
